These results are taken from PubChem BioAssay.

For part of these data: Potency and affinity values are given separately. Calls of active or inactive are those of the source.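 The calls were made as follows, unless noted: active = dose curve with midpoint inside tested range, moderate steepness, plateau gap beyond fit error, low compound glow and bead-link interference; inactive = the rest.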

Assay [1] addresses Cell division control protein 42 homolog (Homo sapiens) (UniProt P60953). As to the kind of experiment: activated mutant Cdc42 GTP-binding inhibitors, dose response, biochemical, multiplex bead flow cytometry, Bodipy-FL-GTP (AID 1333;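 active = fitted half-maximal concentration within the tested dose range, moderate curve steepness, a statistically real signal drop, and little compound fluorescence or tag-binding interference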). On the technique in general: A flow cytometer gives signals particle by particle.
For assay [2] the target is unchanged. Put plainly: wildtype Cdc42 GTP-binding inhibitors, dose response, biochemical, multiplex bead flow cytometry, Bodipy-FL-GTP (AID 1334;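 active = fitted half-maximal concentration within the tested range, moderate curve steepness, significant signal drop, and little compound fluorescence or bead-linkage interference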). The settings on record: bead-based flow cytometry, Bodipy-FL-GTP binding to GST-Cdc42; at 100 µM (top of the series) unless noted.
Assay [3] has as its target GTPase HRas (Homo sapiens) (UniProt P01112). As to the kind of experiment: inhibitors of GTP binding to wildtype Ras, dose response, biochemical, multiplex bead flow cytometry (AID 1335;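 active = fitted half-maximal concentration within 10 nM to 100 µM, steepness 0.5 to 2, significant signal drop, low assay interference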). To be noted: bead-based flow cytometry, Bodipy-GTP binding to GST-Ras; at 100 µM (top of the series) unless noted.
For assay [4], the system named is Ras-related protein Rab-7a (dog), GTP binding. Put plainly: Rab7 GTP binding inhibitors, potency, dose response, biochemical, wildtype, multiplex bead flow cytometry (AID 1336; call rule not given here).
Assay [5] addresses Ras-related C3 botulinum toxin substrate 1 (Homo sapiens) (UniProt P63000). Put plainly: wildtype Rac1 GTP binding inhibitors, dose response, biochemical, multiplex bead flow cytometry (AID 1340). To be noted: GST-Rac1 beads, Bodipy-FL-GTP binding; at 100 µM (top of the series) unless noted.
Assay [6] concerns the target GTPase HRas (Homo sapiens) (UniProt P01112). Put plainly: activated Ras mutant GTP binding inhibitors, dose response, biochemical, multiplex bead flow cytometry (AID 1341;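 active = dose-response curve with midpoint inside the tested range, moderate steepness, significant amplitude and little compound fluorescence or bead-attachment interference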;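 also: GST-tagged constitutively activated Ras mutant immobilized on beads and multiplexed with other GTPases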).

Cell division control protein 42 homolog (Homo sapiens), sequence (P60953 whole entry, looked up): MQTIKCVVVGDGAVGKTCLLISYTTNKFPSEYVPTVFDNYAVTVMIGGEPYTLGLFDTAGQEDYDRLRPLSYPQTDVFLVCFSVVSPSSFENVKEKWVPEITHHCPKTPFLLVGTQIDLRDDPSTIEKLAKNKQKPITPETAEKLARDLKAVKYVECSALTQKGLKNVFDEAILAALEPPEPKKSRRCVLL
GTPase HRas (Homo sapiens), sequence (P01112 whole entry, looked up): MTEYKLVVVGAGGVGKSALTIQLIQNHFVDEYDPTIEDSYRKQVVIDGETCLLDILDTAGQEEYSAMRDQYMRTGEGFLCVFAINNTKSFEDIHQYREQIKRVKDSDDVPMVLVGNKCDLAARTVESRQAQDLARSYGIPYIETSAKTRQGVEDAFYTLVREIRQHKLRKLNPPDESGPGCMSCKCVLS

Take `COc1cc(/C=C(\C#N)c2nc3ccc(C)cc3[nH]2)cc([N+](=O)[O-])c1O`: the outcome in assay [1], in assay [4] and in assay [6] was inactive. In assay [2], this molecule showed a fluorescence, percent of control (lower = inhibition) of 25.3%. The GTP binding, percent of control in assay [3] was found to be 61.6%. The GTP binding signal, raw median fluorescence (lower = inhibition) (MCF (arbitrary fluorescence units)) in assay [5] was 151.
Regarding `Cc1ccccc1CSc1ncccc1C(=O)O`, the molecule was called inactive in assay [1], in assay [4] and in assay [6]. Besides, the fluorescence, percent of control (lower = inhibition) in assay [2] is 74.5%. Moreover, the GTP binding, percent of control in assay [3] was 87.9%. In assay [5], this molecule showed a GTP binding signal, raw median fluorescence (lower = inhibition) (MCF (arbitrary fluorescence units)) of 48.3.
Regarding `Cc1nc(Nc2ccc(C(=O)O)cc2)nc(Nc2ccc(C(=O)O)cc2)c1[N+](=O)[O-]`, the molecule was classed as inactive in assay [1], in assay [4] and in assay [6]. The fluorescence, percent of control (lower = inhibition) in assay [2] was found to be 28.7%. The molecule further showed a GTP binding, percent of control in assay [3] of 64.9%. The molecule also came in with a GTP binding signal, raw median fluorescence (lower = inhibition) (MCF (arbitrary fluorescence units)) in assay [5] of 111.
In the case of `O=C(CN1C(=O)C2C3c4ccccc4C(c4ccccc43)C2C1=O)Nc1cccc(C(=O)O)c1` (stereo not given), the outcome in assay [1], in assay [4] and in assay [6] was inactive. Further, the fluorescence, percent of control (lower = inhibition) in assay [2] turned out to be 46.1%. The GTP binding, percent of control in assay [3] stood at 58.8%. Besides, the GTP binding signal, raw median fluorescence (lower = inhibition) (MCF (arbitrary fluorescence units)) in assay [5] stood at 165.
In the case of `Cc1ccc(/C=C(\CCC(=O)O)c2nc3ccccc3s2)cc1[N+](=O)[O-]`, the result in assay [1], in assay [4] and in assay [6] was inactive. Besides, the fluorescence, percent of control (lower = inhibition) in assay [2] turned out to be 24.9%. Moreover, the GTP binding, percent of control in assay [3] was found to be 70.3%. The molecule further showed a GTP binding signal, raw median fluorescence (lower = inhibition) (MCF (arbitrary fluorescence units)) in assay [5] of 216.
Turning to `Cn1nc([N+](=O)[O-])c(C(C#N)c2ccccn2)c(Cl)c1=O` (stereo not given), the molecule was classed as inactive in assay [1], in assay [4] and in assay [6]. Besides, in assay [2], the fluorescence, percent of control (lower = inhibition) was 24%. This molecule had a GTP binding, percent of control in assay [3] of 74.7%. The same molecule showed a GTP binding signal, raw median fluorescence (lower = inhibition) (MCF (arbitrary fluorescence units)) in assay [5] of 201.
Take `NC(=O)N=Nc1c(O)[nH]c2c(Br)cc(Br)cc12`: the result in assay [1], in assay [4] and in assay [6] was inactive. The molecule also came in with a fluorescence, percent of control (lower = inhibition) in assay [2] of 37.2%. Besides, the GTP binding, percent of control in assay [3] turned out to be 81.4%. Besides, the GTP binding signal, raw median fluorescence (lower = inhibition) (MCF (arbitrary fluorescence units)) in assay [5] was found to be 213.
Consider `O=C(O)c1ccc(CSCc2cccc(Cl)c2)o1`, for which the call in assay [1], in assay [4] and in assay [6] was inactive. In assay [2], this molecule displayed a fluorescence, percent of control (lower = inhibition) of 57.3%. Besides, the GTP binding, percent of control in assay [3] came out at 81.4%. The same molecule had a GTP binding signal, raw median fluorescence (lower = inhibition) (MCF (arbitrary fluorescence units)) in assay [5] of 30.1.
For `CSc1nc2ccc(NS(=O)(=O)c3c(Cl)cccc3Cl)cc2s1`, the molecule was called inactive in assay [1], in assay [4] and in assay [6]. Also, the fluorescence, percent of control (lower = inhibition) in assay [2] is 31.2%. Further, the GTP binding, percent of control in assay [3] worked out at 77.9%. The molecule further yielded a GTP binding signal, raw median fluorescence (lower = inhibition) (MCF (arbitrary fluorescence units)) in assay [5] of 245.
Consider `O=C(O)c1cccc(NCc2ccccc2)c1`, for which the result in assay [1], in assay [4] and in assay [6] was inactive. In addition, the fluorescence, percent of control (lower = inhibition) in assay [2] came out at 65.9%. The molecule further gave a GTP binding, percent of control in assay [3] of 86.9%. In assay [5], the GTP binding signal, raw median fluorescence (lower = inhibition) (MCF (arbitrary fluorescence units)) was 38.8.
As to `Cc1cc(C)cc(C(=O)N(NC(=O)Nc2ccc(Cl)cc2)C(C)(C)C)c1`, the result in assay [1], in assay [4] and in assay [6] was inactive. The fluorescence, percent of control (lower = inhibition) in assay [2] was found to be 94.9%. The molecule further registered a GTP binding, percent of control in assay [3] of 150%. Also, the GTP binding signal, raw median fluorescence (lower = inhibition) (MCF (arbitrary fluorescence units)) in assay [5] stood at 186.
Regarding `N#Cc1c(=O)c2nc(NCc3ccccc3)ncc2n2ccccc12`, the call in assay [1], in assay [4] and in assay [6] was inactive. Besides, in assay [2], the fluorescence, percent of control (lower = inhibition) was found to be 41.3%. In addition, in assay [3], the GTP binding, percent of control was 48.1%. In assay [5], this molecule yielded a GTP binding signal, raw median fluorescence (lower = inhibition) (MCF (arbitrary fluorescence units)) of 0.
In the case of `O=C(O)CC/C(=C\c1ccc(N2CCOCC2)c([N+](=O)[O-])c1)c1nc2ccccc2s1`, the call in assay [1], in assay [4] and in assay [6] was inactive. The fluorescence, percent of control (lower = inhibition) in assay [2] amounted to 28.1%. This molecule also had a GTP binding, percent of control in assay [3] of 71.9%. For the same molecule, in assay [5], the GTP binding signal, raw median fluorescence (lower = inhibition) (MCF (arbitrary fluorescence units)) worked out at 212.
`Clc1ccccc1-c1ccc(/C=N/Nc2nncc(-c3ccccc3)n2)o1`: the molecule was classed as inactive in assay [1], in assay [4] and in assay [6]. Further, the fluorescence, percent of control (lower = inhibition) in assay [2] is 39%. In assay [3], this molecule returned a GTP binding, percent of control of 89.5%. The molecule further had a GTP binding signal, raw median fluorescence (lower = inhibition) (MCF (arbitrary fluorescence units)) in assay [5] of 220.
Consider `Nc1nc(N)c2sc3nc4c(cc3c2n1)CCC4`, for which the molecule was classed as inactive in assay [1], in assay [4] and in assay [6]. The molecule also came in with a fluorescence, percent of control (lower = inhibition) in assay [2] of 89.1%. The same molecule gave a GTP binding, percent of control in assay [3] of 126%. The molecule also had a GTP binding signal, raw median fluorescence (lower = inhibition) (MCF (arbitrary fluorescence units)) in assay [5] of 136.
